Screening results deposited in PubChem BioAssay by National Center for Advancing Translational Sciences (NCATS).
HT1080NT lethal: qHTS for induction of synthetic lethality in tumor cells producing 2HG: qHTS for the HT-1080-NT fibrosarcoma cell line; Potency, µM (doses to about 46.1 µM), without a hit: at the highest dose activity, negative = less viability, usual class: cytotoxic; HT-1080-NT fibrosarcoma viability, CellTiter-Glo ATP luminescence, 48 h; actives 1.6% (n = 360,000);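 also: NT is the 2HG producing partner of a matched IDH1 knockdown line; 0% = DMSO-treated cells and -100% = media-only wells without cells; nearly all actives have a fitted effect of over 55% in size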
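Read-out is CellTiter-Glo luminescence after 10 minutes at room temperature, following 48 hours' compound treatment of HT-1080-NT cells (750 cells/well, RPMI, 5% FBS, 37 degrees C).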
KB-3-1 tox: qHTS assay for MDR1-selective chemotherapeutics: Primary screen using the parental adenocarcinoma cell KB-3-1; actives 1.4% (n = 400,000); AID 1347075, 2019; Potency, µM (series often up to 46.1 µM), usual class: cytotoxic; KB-3-1 viability, CellTiter-Glo ATP luminescence, 72 h; also: nearly all actives have a fitted effect of over 60% in size
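Viability of parental KB-3-1 cells, measured by CellTiter-Glo luminescence, followed a 72 h incubation at 37 °C with pinned compounds in phenol-red-free DMEM containing 10% FBS.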
TDP1 cell noCPT: qHTS for Inhibitors of human tyrosyl-DNA phosphodiesterase 1 (TDP1): qHTS in cells in absence of CPT; DT40 Tdp1-/- hTDP1 cells, no CPT, ATP luminescence, 48 h; actives 15% (n = 420,000); Potency, µM (titrated, usually from 46.2 µM), for inactives: at the highest dose activity change, negative = growth inhibition, hits mostly inhibitors; also: nearly all actives have a fitted effect of over 55% in size
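Readout: luminescence from CellTiter-Glo after 30 min in the dark at RT. Cells: DT40 Tdp1-/- with stable hTDP1, 400/well. Exposure: compounds alone, ≥48 hr, 37 °C.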
KB-V1 MDR tox: qHTS assay for MDR1-selective chemotherapeutics: Primary screen using the drug-selected MDR subline cells KB-V1; AID 1347076, 2019; Potency, µM (series often up to 46.1 µM), actives largely listed as cytotoxic; KB-V1 MDR cells viability, CellTiter-Glo, 72 h; actives 3.4% (n = 400,000); also: nearly all actives have a fitted effect of over 60% in size
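Cytotoxicity via CellTiter-Glo luminescence after 72 h compound exposure at 37 degrees C. Cells: drug-selected KB-V1 line, DMEM phenol-red free plus 10% FBS. Compounds tested at multiple concentrations; normalized data fitted to concentration-effect curves.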
HT1080 IDH1KD tx: qHTS for induction of synthetic lethality in tumor cells producing 2HG: qHTS for the HT-1080-IDH1KD cell line | HT-1080 IDH1 knockdown viability, ATP luminescence, 48 h | Potency, µM (titrated, usually from 46.1 µM), inactives show at the top dose activity, negative = toxicity, usual class: cytotoxic | actives 2% (n = 360,000) | AID 686971, 2013;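 also: 0% = DMSO wells and -100% = cell-free medium wells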
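Assay cells: HT-1080 with IDH1 knockdown, 750 per well, RPMI/5% FBS. Exposure: 48 h at 37 °C following 2 h pre-incubation. Read: CellTiter-Glo luminescence; fitted concentration-response, curve class assigned.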
DT40 TDP1 CPT: qHTS for Inhibitors of human tyrosyl-DNA phosphodiesterase 1 (TDP1): qHTS in cells in presence of CPT; chicken DT40 Tdp1-/-;hTDP1 cells + 20 nM CPT, ATP luminescence, 48 h; Potency, µM (series often up to 46.2 µM), for the others: at the top dose activity change, negative = growth inhibition, hits mostly inhibitors; actives 12% (n = 420,000); AID 686979, 2013; also: nearly all actives have a fitted effect of over 55% in size
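Chicken DT40 Tdp1-/- cells complemented with human TDP1, 400 cells/well, exposed to compounds plus 20 nM camptothecin for at least 48 h at 37 C; viability read as ATP content by CellTiter-Glo luminescence.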
* = called active by the depositor; i = inactive; u = inconclusive; x = no result given. Shown are actives, neighbours in structure and some others; about 19% of the full set was active somewhere. Calls follow the shape of the dose curve; as a rule, active = well fitted curve in the direction sought with a large enough effect; inconclusive = small, poorly fitted or top-dose-only effect, or another doubt; inactive = no such curve, though single readings can be large; an effect the other way counts as inactive or inconclusive. Unless noted, % is scaled to controls: 0 for no effect and ±100 for the full control effect; potency is read from the fitted curve at half-maximal effect.

SMILES	HT1080NT lethal	KB-3-1 tox	TDP1 cell noCPT	KB-V1 MDR tox	HT1080 IDH1KD tx	DT40 TDP1 CPT
CN(C)/C=C1/C=C(c2ccccc2)OC1=O	u	i	u	i	u	u
COc1cccc(C(=O)OC(C)C(=O)Nc2ccc3c(c2)OCO3)c1 (stereo not drawn)	-7.9%	i	8.2µM*	i	-4.7%	13µM*
COc1ccccc1N1CCN(C(=O)C2CCN(S(=O)(=O)c3ccc4c(c3)CC(C)N4C(C)=O)CC2)CC1 (stereo not drawn)	-1.7%	i	11.6µM*	i	-10.3%	u
Cc1ccc(C(=O)NCC(=O)OCC(=O)Nc2ncc(C(F)(F)F)cc2Cl)cc1	-13.7%	i	22.3%	i	-0.8%	-4.6%
Cc1ccc(S(=O)(=O)NCC(=O)NCC(=O)NC(C)c2ccccc2Br)cc1C (stereo not drawn)	-14.1%	u	-23.3%	i	-15.7%	-12.1%
O=C(Nc1cccc(F)c1)N1CCC2(CC1)CCN(C(=O)c1csnn1)CC2	x	x	-24.0%	x	x	6.9%
N#Cc1cccc(NC(=O)N2CCCC3(CCN(C(=O)c4ccco4)CC3)C2)c1	x	x	-2.8%	x	x	-6.5%
COc1cc(-c2cc3n(C)c(C)c(CCC(=O)NCc4ccccc4)c(=O)n3n2)cc(OC)c1OC	x	x	-69.4%	x	x	14.6µM*
CCOC(=O)C1C(=O)C=C(c2ccc(C)cc2)CC1c1ccccc1 (stereo not drawn)	-22.1%	i	u	u	-16.4%	u
CCc1ccc(C(=O)CC2(O)C(=O)N(CCc3ccccc3)c3ccc(Cl)cc32)cc1 (stereo not drawn)	x	i	16.4µM*	i	x	18.4µM*
O=C(CCCN1CCOCC1)c1ccc2c(c1)OCCO2	-13.9%	i	-11.2%	i	14.4%	-29.2%
Cc1ccc(-n2c(C)c3c(C)nnc(C)c3c2C)cc1N	-0.1%	i	u	i	1.8%	20.6µM*
CCc1cccc(C)c1NC(=O)c1cn2c3c(ccc(Cl)c3c1=O)OC(C)C2 (stereo not drawn)	x	i	u	i	x	u
COc1cc(NC(=O)CCS(=O)(=O)c2nc(-c3cccs3)cc(C(F)(F)F)n2)cc(OC)c1OC	x	x	6.51µM*	x	x	4.11µM*
COc1cccc(-c2nnc(SC(C(=O)c3c[nH]c4ccccc34)c3ccccc3)n2C)c1 (stereo not drawn)	-23.7%	i	u	u	u	23.1µM*
CN(Cc1cccc(Cl)c1Cl)C(=O)c1cccc(S(=O)(=O)N2CCN(Cc3ccccc3)CC2)c1	-14.3%	u	16.4µM*	i	-12.4%	u
CCCCOc1ccc(C(=O)N(Cc2ccco2)C2CCS(=O)(=O)C2)cc1 (stereo not drawn)	-0.3%	i	-17.4%	i	-7.5%	u
CC1(C(=O)NS(=O)(=O)c2ccccc2C(F)(F)F)CCN1C(=O)CCc1ccccc1 (stereo not drawn)	17.6%	i	7.5%	i	0.6%	9.1%
